Laboratory results as given in PubChem BioAssay (NCI).
This is part of a sample that, as a whole, favours compounds with a hit. Of some 83,000 tested, about 20% had one in any assay.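 Single-concentration screen, 48 h exposure, 96-well plates. Endpoint: percent growth. Below 10 = active.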 Unmarked numbers belong to inactive results. Calls of active or inactive are those of the source.

Experiments:
Assay in all cases: NCI-60 one-dose screen, 48 h (100 = growth as untreated, 0 = no growth, -100 = all killed)
Conditions in all cases: 10 µM unless noted
NCI-H23 lung = tested on: NCI-H23 lung
NCI-H226 lung = tested on: NCI-H226 lung
NCI-H322M lung = tested on: NCI-H322M lung
HOP-62 NSCLC = tested on: HOP-62 NSCLC
NCI-H460 lung = tested on: NCI-H460 lung
HOP-92 NSCLC = tested on: HOP-92 NSCLC
A549/ATCC NSCLC = tested on: A549/ATCC NSCLC
786-0 renal = tested on: 786-0 renal
COLO 205 colon = tested on: COLO 205 colon
DU-145 prostate = tested on: DU-145 prostate
K-562 leukemia = tested on: K-562 leukemia
MALME-3M melanoma = tested on: MALME-3M melanoma
MDA-MB-231 breast = tested on: MDA-MB-231 breast
SF-268 CNS = tested on: SF-268 CNS
SF-295 CNS = tested on: SF-295 CNS
SF-539 CNS = tested on: SF-539 CNS
UACC-257 melanoma = tested on: UACC-257 melanoma
M14 melanoma = tested on: M14 melanoma
RXF 393 renal = tested on: RXF 393 renal

| Compound | growth (NCI-H23 lung) | growth (NCI-H226 lung) | growth (NCI-H322M lung) | growth (HOP-62 NSCLC) | growth (NCI-H460 lung) | growth (HOP-92 NSCLC) | growth (A549/ATCC NSCLC) | growth (786-0 renal) | growth (COLO 205 colon) | growth (DU-145 prostate) | growth (K-562 leukemia) | growth (MALME-3M melanoma) | growth (MDA-MB-231 breast) | growth (SF-268 CNS) | growth (SF-295 CNS) | growth (SF-539 CNS) | growth (UACC-257 melanoma) | growth (M14 melanoma) | growth (RXF 393 renal) |
| --- | --- | --- | --- | --- | --- | --- | --- | --- | --- | --- | --- | --- | --- | --- | --- | --- | --- | --- | --- |
| COc1ccc(C(=O)/C=C/c2cn(Cc3ccc(Cl)cc3)c3ccccc23)cc1 | 87.5% | 55.1% | 79.5% | 58.9% | 11.8% | 77.3% | 57.2% | 26.9% | 62.9% | 87.4% | 15.5% | 59.9% | 64.5% | 72.4% | 60.2% | 55.8% | 81.8% | -60.1% (active) | – |
| C#CC(=O)Nc1cccc(Nc2nc3c(c(NCc4ccccc4)n2)CCCC3)c1 | -61.2% (active) | -31.4% (active) | -56.9% (active) | -82.8% (active) | -57.8% (active) | -71.7% (active) | -48.5% (active) | -90.3% (active) | -68.9% (active) | -85.1% (active) | -22.3% (active) | -64.1% (active) | -71.7% (active) | -78.5% (active) | -84% (active) | -90.7% (active) | -90.6% (active) | -88.2% (active) | -99.5% (active) |
| O=C(NCCN1CCOCC1)OCc1nc2nc(Cl)nc(N3CCOCC3)c2[nH]1 | 26.3% | 62.6% | 42.4% | 32.5% | 9.27% (active) | 54.3% | 68.2% | 58.1% | 110% | 8.23% (active) | 6.62% (active) | 50% | 22.9% | 27% | 94.6% | -15.8% (active) | 69.2% | 9.49% (active) | – |
| O=S(=O)(c1cccc(NC2=Nc3cccc4cccc2c34)c1)N1CCCC1 | 60.8% | 62.3% | 80.1% | 91.5% | 50.7% | -3.41% (active) | 66.3% | 82.9% | 95.6% | 90.4% | 19.3% | 64.1% | 77.1% | 79.1% | 59% | 74.9% | 64.9% | 69.5% | – |
| O=c1[nH]c(=O)[nH]c(=S)[nH]1 | 98.5% | 97.9% | 95.6% | 102% | 105% | 101% | 99.7% | 102% | 103% | 105% | 105% | 98% | 102% | 102% | 102% | 98.8% | 101% | 100% | 107% |
| Fc1ccc2nc3c(cc2c1)CSc1nnc(-c2ccc[nH]c2=S)n1N3 | 92.7% | 93.3% | 106% | 93.3% | 105% | 78.1% | 108% | 89.7% | 115% | 114% | 106% | 112% | 94.4% | 98.7% | 105% | 95.7% | 105% | 99% | – |
| CCCCCN1C=C/C(=C\C(=O)N(C)c2cccc3ccccc23)c2ccccc21 | 81.4% | 101% | 97.7% | 102% | 105% | 92.6% | 102% | 96.8% | 109% | 104% | 77.4% | 94% | 106% | 95.3% | 97.7% | 105% | 106% | 102% | 107% |
| COc1ccc(C(=O)c2cc3c(N)c(C(=O)Nc4cccc5ccccc45)sc3nc2C)cc1 | 30.7% | 47.4% | 51.4% | 30.2% | 3.06% (active) | 44.5% | 17.6% | 31.6% | – | 9.48% (active) | 7.36% (active) | 55% | 15.7% | 29.1% | 19.7% | -9.85% (active) | 55.8% | 11.6% | – |
| Cc1[nH]n(-c2cccc(Cl)c2)c(=O)c1/C=C1\C=Nc2ccc(Br)cc21 | 31.7% | 69.1% | 54.9% | -16.4% (active) | -72.9% (active) | -16.9% (active) | -8.71% (active) | -4.37% (active) | – | 36.2% | 64% | 12.6% | 17.4% | 51.1% | 31.3% | 42.2% | 75.1% | 54.3% | -44.4% (active) |
| S=c1[nH]cccc1-c1nnc2n1Nc1nc3ccc(Cl)cc3cc1CS2 | 92% | 94.9% | 103% | 108% | 102% | 107% | 107% | 98.8% | 122% | 117% | 97.5% | 110% | 89.9% | 101% | 98.5% | 97.7% | 102% | 98.6% | – |
| COc1ccccc1C(C[N+](=O)[O-])c1c(-c2ccccc2)[nH]c2cc(C)ccc12 (centres undefined) | 68.4% | 53.1% | 90.4% | 71.9% | 85.2% | 64.4% | 61.8% | 86.8% | 78.4% | 101% | 8.66% (active) | 61.2% | 55.4% | 78.6% | 54.1% | 84.2% | 83% | 45.6% | 74.7% |
| CCNC(=O)c1[nH]cc(-c2ccc(OC)cc2)c1-c1cc(OC)cc(OC)c1 | 91.9% | 88.7% | 97.7% | 97.5% | 99% | 72.9% | 91.3% | 95.6% | 105% | 108% | 45.1% | 93% | 82.1% | 96.7% | 96.7% | 99.2% | 103% | 95.8% | – |
| CS(=O)(=O)OCCN(CCOS(C)(=O)=O)c1ccc(/C=N/Nc2ccc([N+](=O)[O-])cc2[N+](=O)[O-])cc1 | 73.6% | 81.4% | 94.5% | 92.8% | 37.5% | 71.8% | 80.8% | 101% | 90% | 99.7% | 102% | 86.8% | 71.6% | 94.1% | 79.2% | 80.5% | 96.9% | 99.3% | 102% |
| CC(=O)Nc1ccc(C(=O)Nc2cc(-c3ccccc3)ccc2N)cc1 | 86.4% | 124% | 79.5% | 67.7% | 59.7% | 69.2% | 74.2% | 97.9% | 35.5% | 73.2% | 39.2% | 80.6% | 92.5% | 68.2% | 58.7% | 81% | 72.6% | 77.3% | – |
| C=C1C(=O)O[C@H]2[C@H]1CC/C(CNC(=O)/C=C/c1ccc(Br)cc1)=C\CC[C@@]1(C)O[C@@H]21 | -9.66% (active) | 12.3% | 39.6% | 41.2% | 4.75% (active) | -26.2% (active) | 14.2% | -63.4% (active) | -64.9% (active) | -98.7% (active) | 0.48% (active) | -78% (active) | -80.6% (active) | -29.4% (active) | 49.6% | -91.7% (active) | -40.5% (active) | -72.4% (active) | -89.2% (active) |
| O=C(Nc1ccc(Nc2ncccn2)cc1)NC1C=c2ccccc2=CC1 (centres undefined) | 104% | 96.7% | 111% | 113% | 104% | 110% | 93.1% | 104% | 123% | 109% | 89.1% | 114% | 91.3% | 98.5% | 100% | 100% | 94.9% | 111% | 89.9% |
